The entries come from a sample that favours hits as a whole.
hDAT+cocaine: changed human dopamine transporter uptake under cocaine IC80 | LLC-PK1 hDAT cells, [14C]-dopamine uptake with cocaine IC80; actives deviate in either direction | B-score at 10 µM | 1.3% of 110,000 active | AID 449768;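 active = Z score or B-score, a plate-position-corrected score, falls beyond the plate's 99.7% confidence bounds, in either direction; inactive = both scores lie inside the 99.7% bounds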;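 note: scored against the spread of the other compound wells on the same plate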
EphB4 antag: EphB4-ephrin-B2 interaction antagonism | EphB4 LBD / TNYL-RAW-Alexa532 peptide, fluorescence polarization | inhibition, % at 7 µM | 0.15% of 97,000 active | P54760;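 active = inhibition above the screen-wide mean inhibition plus 3 SD, cut at about 15% in these data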;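 note: 0% = DMSO wells and 100% = excess unlabeled TNYL-RAW peptide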
D1 allo mod: allosteric modulators of human D1 dopamine receptor; P21728; HEK293 D1, CRE-luciferase, dopamine EC30 potentiation; actives deviate in either direction; B-score at 10 µM; 5.9% of 58,000 active; AID 641;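 active = luminescence count or its row- and column-corrected plate score outside the 99.7% band of the plate's sample wells, on either side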
D1 mod confirm: D1 receptor (human) allosteric modulation, confirmed; luminescence at 10 µM; HEK293 D1 CRE-luciferase, dopamine EC30 potentiation; active compounds read high; AID 642; shares compounds with D1 allo mod; 88% of 2,200 active;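 active = luminescence in either of two replicates above the same-plate mean plus 3 SD of the low-dose dopamine control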
D1 no dopamine: D1 (human) signaling in absence of dopamine; shares compounds with D1 allo mod; HEK293 D1 CRE-luciferase, luminescence, no dopamine; active compounds read high; luminescence at 10 µM; 0.8% of 1,900 active; AID 646; in the data active = luminescence above about 3900
Isoprot counter: alters isoproterenol CRE-luciferase response in HEK293 cells; shares compounds with D1 allo mod; 63% of 2,200 active; HEK293 D1 CRE-luciferase, isoproterenol EC30 counter-screen; calls only at 10 µM;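 active = luminescence in either replicate above plate mean of wells with a partly effective reference agonist dose plus 3 SD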;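 note: isoproterenol raises cAMP through native beta-adrenoceptor Gs so signal bypasses D1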
Active calls of the source: *; i = inactive; nt = no result shown; + = active, no number; [ ] = remark or other dose.

SMILES	hDAT+cocaine	EphB4 antag	D1 allo mod	D1 mod confirm	D1 no dopamine	Isoprot counter
N#CC1=C(SCC(N)=O)NC2=C(C(=O)c3ccccc32)C1c1ccc(Cl)cc1 (stereo unspecified)	0.34	-1	nt	nt	nt	nt
COc1ccc(OC)c(NC2c3ncccc3C(=O)N2Cc2ccco2)c1 (stereo unspecified)	-0.32	-9	8.7*	11124*	nt	+
CCC1=CC(c2ccccc2)n2ncnc2N1 (stereo unspecified)	-0.17	nt	nt	nt	nt	nt
O=C1c2cc(S(=O)(=O)NCCCO)ccc2-c2ccc(S(=O)(=O)NCCCO)cc21	-0.28	4	nt	nt	nt	nt
C=CCOC(=O)C1=C[C@H](c2coc3ccccc3c2=O)C[C@H](OCCCCO)O1	0.21	nt	nt	nt	nt	nt
CC(C)c1cc(NCC2CCCO2)n2c(nc3ccccc32)c1C#N (stereo unspecified)	0.045	-2	nt	nt	nt	nt
O=C(CSc1ncnc2c1oc1ccccc12)Nc1ccccc1F	0.087	-5	0.62	nt	nt	nt
COc1ccc(CCNC(=O)c2cnn3cccnc23)cc1OC	0.28	7	13*	14608*	1264	+
CC1CCN(c2nc(-c3ccc(F)cc3)cc(C(F)(F)F)n2)CC1	0.57	-10	nt	nt	nt	nt
Cc1cc2cc(C(c3nnnn3Cc3ccco3)N3CCc4ccccc43)c(=O)[nH]c2cc1C (stereo unspecified)	-1	4	-0.75	nt	nt	nt
O=C(Nc1cccc(Cl)c1)c1ccc(-n2cncn2)c([N+](=O)[O-])c1	-0.72	4	nt	nt	nt	nt
COC(=O)c1ccccc1NC(=O)CN(C)S(=O)(=O)c1ccc(OC)c(C)c1	0.56	-5	0.42	nt	nt	nt
CCNc1sc(C(=O)c2cccs2)c(N)c1C#N	-0.48	2	18*	22348*	1796	+
COC(=O)c1cc(NC2c3ncccc3C(=O)N2Cc2ccccc2)cc(C(=O)OC)c1 (stereo unspecified)	-0.19	-2	19*	20824*	1580	+
CCn1cc(C(=O)OCc2ccc(F)cc2)c(=O)c2ccc(C)nc21	2.4	6	9.9*	10188*	1412	+
COc1ccc(CCN(Cc2cc3cccc(C)c3[nH]c2=O)C(=O)NC2CCCCC2)cc1OC	0.76	-5	nt	nt	nt	nt
Cc1ccc(Cn2c(CCNc3nc(-c4ccc(Cl)c([N+](=O)[O-])c4)cs3)nc3cc(C(=O)NCCCO)ccc32)cc1	0.035	nt	nt	nt	nt	nt
C1CSC2(N1)C1CC3CC2CC(C1)C31NCCS1 (stereo unspecified)	-1.2	-1	nt	nt	nt	nt
C=CCc1ccccc1OCC(O)CNC(C)C (stereo unspecified)	-0.77	nt	-1.6	nt	nt	nt
Cc1sc2nc(SCC(=O)N3CCOCC3)[nH]c(=O)c2c1C	-0.23	nt	0.85	nt	nt	nt
O=C(CSCc1ccc(Cl)cc1)Nc1ccc2c(c1)OCCO2	0.021	7	nt	nt	nt	nt
Clc1ccc(CSc2nnc(-c3cccnc3)n2Cc2ccco2)c(Cl)c1	0.59	-3	0.71	nt	nt	nt
Cc1cc(C)nc(-n2nc(C)cc2NC(=O)CN2CCC(C)CC2)n1	1.9	4	5.3*	16268*	1592	+
CCCCCOCC1CC(C/C(C)=N/Nc2nc(-c3ccccc3)cs2)C(=O)O1 (stereo unspecified)	1.2	-8	nt	nt	nt	nt
O=C(NCCc1ccccc1)c1ccco1	nt	-3	nt	nt	nt	nt
SMILES	hDAT+cocaine	EphB4 antag	D1 allo mod	D1 mod confirm	D1 no dopamine	Isoprot counter
CCOc1ccc(C(=O)N2CCc3cc(OC)c(OC)cc3C2)cc1OCC	0.52	-4	4.6*	15188*	1788	+
CCOC(=O)c1cc(-c2cccs2)nn1CCC#N	1.3	-2	nt	nt	nt	nt
CC(=O)C1=C(C)Nc2ncnn2C1c1ccc(Cl)cc1 (stereo unspecified)	-0.88	4	-0.88	nt	nt	nt
Cc1cccc(CN2CCCC(C(=O)N3CCc4ccccc4C3)C2)c1 (stereo unspecified)	0.27	-1	nt	nt	nt	nt
CCn1c(-c2ccc(N)cc2)nc2ccccc21	0.78	0	-0.81	nt	nt	nt
O=C1C2C3c4ccccc4C(c4ccccc43)C2C(=O)N1Cc1cccnc1 (stereo unspecified)	-0.69	1	nt	nt	nt	nt
c1ccc(-c2nc[nH]c2-c2ccccc2)cc1	1	1	4.9*	13428*	1748	i
CC(C)Oc1cc2oc(=O)c3c(c2cc1Cl)CCC3	0.53	3	1.4	nt	nt	nt
Cc1onc(-c2ccccc2)c1C(=O)Nc1ccc2c(c1)OCO2	0.45	4	5*	11760*	1796	i
Cc1cc2ccccc2c(=O)n1CC(=O)NCC(=O)N1CCN(c2cccc(Cl)c2)CC1	1.1	0	-0.46	nt	nt	nt
Fc1ccc(-c2nnc3ccc(N4CCc5ccccc5C4)nn23)cc1	0.52	-2	0.63	nt	nt	nt
CNc1nc(OC)nc(N2CCOCC2)n1	0.57	-5	6*	19816*	1956	+
COc1ccc(CNc2nc(NCc3ccc(OC)cc3)n(S(C)(=O)=O)n2)cc1	0.13	2	4.7*	9448*	1620	+
CCCSc1nc(NCc2ccco2)c2c3c(sc2n1)COC(C)(C)C3	1.3	-1	nt	nt	nt	nt
CCOC(=O)[C@@H]1[C@H]2COc3ccccc3[C@@H]2N2C(=O)N(c3ccc(C(F)(F)F)cc3)C(=O)[C@]12C	0.38	nt	nt	nt	nt	nt
CCCCCn1c(N2CCC(Cc3ccccc3)CC2)nc2c1c(=O)[nH]c(=O)n2C	1.6	1	-0.89	nt	nt	nt
Cc1ccc(NC2=C(N3CCCCC3)C(=O)c3ccccc3C2=O)cc1	0.49	9	nt	nt	nt	nt
CCOC(=O)CSc1nc2ccc(N3CCOCC3)cc2c(=O)n1Cc1ccc2c(c1)OCO2	nt	nt	7*	9824*	1952	+
O=C(CCSc1nnc2scc(-c3ccccc3)n12)NCc1ccc2c(c1)OCO2	0.58	0	7.3*	11856*	1504	+
Cc1sc(NC(=O)CSc2nnc3scc(-c4ccccc4)n23)c(C#N)c1C	-0.72	5	-0.58	nt	nt	nt
Cc1cc(C)cc(SCc2noc(C(=O)NCc3ccccc3)c2C(=O)NCc2ccccc2)c1	1.5	nt	nt	nt	nt	nt
O=C(O)CCn1nnc(-c2cccs2)n1	0.49	-6	0.1	nt	nt	nt
CCC1Nc2ccccc2-c2nnc(SC)nc2O1 (stereo unspecified)	-0.072	-1	nt	nt	nt	nt
Cc1cc2ccccc2c(=O)n1CC(=O)NCC(=O)N1CCN(c2ccccc2F)CC1	-0.24	8	3.4*	7784	1604	i
COc1ccccc1-c1nnc(SCC(=O)N2CCC(C)CC2)o1	0.084	-1	3.1*	5288	nt	i
SMILES	hDAT+cocaine	EphB4 antag	D1 allo mod	D1 mod confirm	D1 no dopamine	Isoprot counter
COC(=O)n1c(SC)nc2ccccc21	-0.24	-13	5.6*	11396*	1220	+
COc1cc(-c2nc(S(=O)(=O)c3ccc(C)cc3)c(N3CCOCC3)o2)cc(OC)c1OC	nt	-5	5.4*	8652*	1408	+
CCOC(=O)C1CCN(c2ncnc3c2cnn3-c2ccccc2)CC1	1	0	-0.23	nt	nt	nt
O=C(NCc1nc2ccccc2[nH]1)C1=C[C@@H](c2ccc(C(F)(F)F)cc2)C[C@@H](OCCCCO)O1	-0.38	nt	nt	nt	nt	nt
Nc1c(-c2ccccc2)cnn1-c1cccc([N+](=O)[O-])c1	-0.022	2	nt	nt	nt	nt
Cc1ccc(C)n1NC(=O)c1ccc(Cl)cc1	-0.65	1	nt	nt	nt	nt
CC1CCc2nc(NCCO)nc(C(F)(F)F)c2C1 (stereo unspecified)	-0.35	-4	7.5*	13160*	1232	+
O=CN1Cc2[nH]c3ccccc3c2N(c2ccc(Cl)cc2)C1=O	-1.4	3	9*	10080*	1192	i
CS(=O)(=O)N1CCN(Cc2ccc(C(F)(F)F)cc2)CC1	-0.056	0	nt	nt	nt	nt
N#Cc1nc(-c2cccs2)oc1NCCN1CCOCC1	nt	3	nt	nt	nt	nt

Screening results from PubChem.
